Source: PubChem BioAssay AID1159580 (chemical genetic matrix, 2015)
The campaign covered roughly 5,500 compounds. About 2,000 (36%) were called active. Another 18% or so got no clear call; they are omitted. Rule as the data show it: active = normalized growth mostly below about 0.91 (no sharp cut-off); inconclusive = no clear call, values can overlap the other calls; inactive = mostly above about 0.92. This is one part of the list.

Test: chemical genetic growth profiling, strain panel (AID 1159580);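 also: tested at 20 µM; growth read once vehicle control cultures reached saturation at 30 °C; 1 = growth at the plate median or of vehicle wells; lower values mean less growth of the strain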
Settings: growth OD

Measured: normalized growth

CCC[C@@H]1C[C@@H](C(=O)N[C@H]([C@H]2O[C@H](SC)[C@H](O)[C@@H](O)[C@H]2O)[C@H](C)O)N(C)C1
inactive: S. cerevisiae deletion strains, locus YJR066W, strain TOR1, hits give low values 0.967 | S. cerevisiae deletion strains, locus YJR075W, strain HOC1, hits give low values 0.993 | S. cerevisiae deletion strains, locus YKL009W, strain mrt4, hits give low values 0.974 | S. cerevisiae deletion strains, locus YKL068W, hits give low values 0.991 | S. cerevisiae deletion strains, locus YKL085W, strain MDH1 (second series), hits give low values 0.984 | S. cerevisiae deletion strains, locus YKL085W, strain MDH1, hits give low values 0.984 | S. cerevisiae deletion strains, locus YKL160W, strain elf1, hits give low values 0.964 | S. cerevisiae deletion strains, locus YKL190W, strain CNB1, hits give low values 1.01 | S. cerevisiae deletion strains, locus YKR001C, strain vps1, hits give low values 0.996 | S. cerevisiae deletion strains, locus YKR026C, strain gcn3, hits give low values 0.979 | S. cerevisiae deletion strains, locus YKR091W, strain srl3, hits give low values 0.987 | S. cerevisiae deletion strains, locus YLL001W, strain dnm1, hits give low values 0.951 | S. cerevisiae deletion strains, locus YLL026W, hits give low values 0.962 | S. cerevisiae deletion strains, locus YLL041C, strain sdh2, hits give low values 0.982 | S. cerevisiae deletion strains, locus YLR027C, strain aat2, hits give low values 0.97 | S. cerevisiae deletion strains, locus YLR039C, strain RIC1, hits give low values 0.973 | S. cerevisiae deletion strains, locus YLR058C, strain SHM2, hits give low values 0.977 | S. cerevisiae deletion strains, locus YLR102C, strain apc9, hits give low values 0.992 | S. cerevisiae deletion strains, locus YLR113W, strain HOG1, hits give low values 1.03 | S. cerevisiae deletion strains, locus YLR221C, strain rsa3, hits give low values 1.03 | S. cerevisiae deletion strains, locus YLR258W, strain gsy2, hits give low values 1 | S. cerevisiae deletion strains, locus YLR262C, strain YPT6 (second series), hits give low values 0.965 | S. cerevisiae deletion strains, locus YLR262C, strain YPT6, hits give low values 1.02 | S. cerevisiae deletion strains, locus YLR268W, strain sec22, hits give low values 1.01 | S. cerevisiae deletion strains, locus YLR320W, strain mms22, hits give low values 1.02 | S. cerevisiae deletion strains, locus YLR330W, strain CHS5, hits give low values 0.986 | S. cerevisiae deletion strains, locus YLR342W, strain FKS1 (second series), hits give low values 1 | S. cerevisiae deletion strains, locus YLR342W, strain FKS1, hits give low values 0.966 | S. cerevisiae deletion strains, locus YLR357W, strain rsc2, hits give low values 1 | S. cerevisiae deletion strains, locus YLR370C, strain arc18, hits give low values 0.972 | S. cerevisiae deletion strains, locus YLR371W, strain rom2, hits give low values 0.992 | S. cerevisiae deletion strains, locus YLR384C, strain iki3, hits give low values 0.97 | S. cerevisiae deletion strains, locus YLR418C, strain cdc73, hits give low values 0.975 | S. cerevisiae deletion strains, locus YML016C, strain PPZ1, hits give low values 0.989 | S. cerevisiae deletion strains, locus YML032C, strain rad52, hits give low values 1 | S. cerevisiae deletion strains, locus YML120C, strain ndi1, hits give low values 0.95 | S. cerevisiae deletion strains, locus YML124C, strain tub3, hits give low values 0.998 | S. cerevisiae deletion strains, locus YMR058W, strain fet3, hits give low values 0.975 | S. cerevisiae deletion strains, locus YMR078C, strain ctf18, hits give low values 0.986 | S. cerevisiae deletion strains, locus YMR125W, strain sto1, hits give low values 0.992 | S. cerevisiae deletion strains, locus YMR129W, hits give low values 0.991 | S. cerevisiae deletion strains, locus YMR205C, strain PFK2, hits give low values 0.99 | S. cerevisiae deletion strains, locus YMR223W, strain ubp8, hits give low values 0.962 | S. cerevisiae deletion strains, locus YMR231W, strain pep5, hits give low values 0.996 | S. cerevisiae deletion strains, locus YMR263W, strain SAP30, hits give low values 0.996 | S. cerevisiae deletion strains, locus YMR307W, strain GAS1, hits give low values 1 | S. cerevisiae deletion strains, locus YNL067W, strain RPL9B, hits give low values 1.01 | S. cerevisiae deletion strains, locus YNL071W, strain lat1, hits give low values 0.986 | S. cerevisiae deletion strains, locus YNL183C, strain NPR1, hits give low values 0.968 | S. cerevisiae deletion strains, locus YNL209W, strain ssb2, hits give low values 0.993 | S. cerevisiae deletion strains, locus YNL233W, strain BNI4, hits give low values 0.984 | S. cerevisiae deletion strains, locus YNL248C, strain rpa49, hits give low values 1.02 | S. cerevisiae deletion strains, locus YNL250W, strain rad50, hits give low values 0.979 | S. cerevisiae deletion strains, locus YNL271C, strain bni1, hits give low values 0.985 | S. cerevisiae deletion strains, locus YNL298W, strain CLA4, hits give low values 0.989 | S. cerevisiae deletion strains, locus YNL307C, strain MCK1, hits give low values 0.993 | S. cerevisiae deletion strains, locus YNL322C, strain KRE1 (second series), hits give low values 0.987 | S. cerevisiae deletion strains, locus YNL322C, strain KRE1, hits give low values 0.993 | S. cerevisiae deletion strains, locus YNR049C, strain mso1, hits give low values 0.977 | S. cerevisiae deletion strains, locus YNR052C, strain pop2, hits give low values 0.987 | S. cerevisiae deletion strains, locus YOL012C, strain htz1 0.745 | S. cerevisiae deletion strains, locus YOL147C, strain pex11, hits give low values 0.985 | S. cerevisiae deletion strains, locus YOR001W, strain rrp6, hits give low values 0.947 | S. cerevisiae deletion strains, locus YOR061W, strain CKA2, hits give low values 0.998 | S. cerevisiae deletion strains, locus YOR069W, strain VPS5, hits give low values 0.99 | S. cerevisiae deletion strains, locus YOR070C, strain gyp1, hits give low values 0.993 | S. cerevisiae deletion strains, locus YOR080W, strain dia2, hits give low values 0.971 | S. cerevisiae deletion strains, locus YOR083W, strain WHI5, hits give low values 0.966 | S. cerevisiae deletion strains, locus YOR106W, strain vam3, hits give low values 0.951 | S. cerevisiae deletion strains, locus YOR136W, strain idh2, hits give low values 0.984 | S. cerevisiae deletion strains, locus YOR144C, strain elg1, hits give low values 0.985 | S. cerevisiae deletion strains, locus YOR184W, strain ser1, hits give low values 0.978 | S. cerevisiae deletion strains, locus YOR231W, strain MKK1, hits give low values 1.04 | S. cerevisiae deletion strains, locus YOR265W, strain rbl2, hits give low values 0.983 | S. cerevisiae deletion strains, locus YOR270C, strain vph1, hits give low values 0.948 | S. cerevisiae deletion strains, locus YOR290C, strain snf2, hits give low values 1 | S. cerevisiae deletion strains, locus YOR316C, strain cot1, hits give low values 0.992 | S. cerevisiae deletion strains, locus YPL051W, strain arl3, hits give low values 1 | S. cerevisiae deletion strains, locus YPL078C, strain atp4, hits give low values 0.928 | S. cerevisiae deletion strains, locus YPL106C, strain sse1, hits give low values 0.94 | S. cerevisiae deletion strains, locus YPL240C, strain hsp82, hits give low values 0.981 | S. cerevisiae deletion strains, locus YPL241C, strain CIN2, hits give low values 0.998 | S. cerevisiae deletion strains, locus YPL256C, strain CLN2, hits give low values 1.03 | S. cerevisiae deletion strains, locus YPR119W, strain clb2, hits give low values 0.997 | S. cerevisiae deletion strains, locus YPR141C, strain kar3, hits give low values 0.985 | S. cerevisiae deletion strains, locus YPR163C, strain tif3, hits give low values 0.987 | S. cerevisiae deletion strains, locus YPR167C, strain met16, hits give low values 0.993 | S. cerevisiae deletion strains, strain wtn01, hits give low values 0.98 | S. cerevisiae strains, strain wild type, hits give low values 1.01
